Bioassay records deposited in PubChem BioAssay by The Scripps Research Institute Molecular Screening Center.
Hits are enriched below; roughly 3.3% of the tested compounds scored in any of these assays.
PRMT1 FP inh = PRMT1 (human) inhibition, primary screen; Q99873; recombinant PRMT1, activity-based probe fluorescence polarization; inhibition, % at 2.79 µM; actives 1.3% (n = 370,000); AID 652257;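 active means inhibition above about 21% made by adding two undisclosed values, limit read from the data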
Target sequence (Q99873 whole entry, looked up): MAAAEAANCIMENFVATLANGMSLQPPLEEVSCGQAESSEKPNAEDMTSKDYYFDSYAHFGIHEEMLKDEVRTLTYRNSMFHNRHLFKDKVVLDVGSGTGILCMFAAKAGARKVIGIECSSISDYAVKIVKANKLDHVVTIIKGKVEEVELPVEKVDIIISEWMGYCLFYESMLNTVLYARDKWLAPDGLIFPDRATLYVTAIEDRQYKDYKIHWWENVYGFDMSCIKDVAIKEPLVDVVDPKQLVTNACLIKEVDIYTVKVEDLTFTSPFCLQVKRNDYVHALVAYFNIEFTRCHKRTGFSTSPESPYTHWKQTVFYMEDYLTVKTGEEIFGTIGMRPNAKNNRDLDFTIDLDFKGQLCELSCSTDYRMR
rCAG binder = r(CAG) repeat RNA binding; TO-PRO-1 dye displacement fluorescence; inhibition, % at 3 µM; actives 1.3% (n = 370,000);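 active means inhibition above the plate cutoff, the mean of all test compounds on that plate plus 3 SD, cut at about 35% in these data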;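 further: 0% = DMSO alone and 100% = 100 µM mitoxantrone as full dye displacement; higher means more dye released from RNA so lower well fluorescence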
NOD2 RIPK2 PPI = NOD2-RIPK2 protein interaction inhibition; CHO BLA complementation NOD2-RIPK2, CCF4 ratio; inhibition, % at 4.98 µM; actives 0.38% (n = 360,000); in the data active means inhibition above about 21%;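 further: 0% = vehicle only and 100% = reference blocker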
TLR9-MyD88 block = TLR9-MyD88 interaction inhibition; AID 504734; inhibition, % at 4.98 µM; Q9NR96+Q99836; actives 0.21% (n = 340,000); CHO BLA complementation TLR9-MyD88, CCF4 FRET ratio;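 active means inhibition above the mean over all tested compounds plus 3 SD, cut at about 21% in these data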;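 further: 0% = DMSO only wells and 100% = clavulanate BLA inhibitor control wells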
TLR4-MyD88 BLA = blocks binding of human TLR4 to MyD88; inhibition, % at 8.4 µM; actives 0.18% (n = 200,000); HeLa CL3-4 TLR4/MyD88 BLA complementation, FRET ratio; in the data active means inhibition above about 25%;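 further: 0% = vehicle and 100% = reference inhibitor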
ABHD5-PLIN5 inh = blocks binding of human ABHD5 to perilipin-5; Split G. princeps luciferase complementation, luminescence, 4 h; AID 602281; Q00G26+Q8WTS1; inhibition, % at 4 µM; actives 0.78% (n = 360,000);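 active means inhibition above the mean inhibition across every tested compound plus 3 SD, cut at about 22% in these data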;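 further: 0% = DMSO only wells and the 100% control is not disclosed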
ABHD5-PLIN5 conf = confirmation of human ABHD5-PLIN5 interaction inhibitors. shares compounds with ABHD5-PLIN5 inh. biochemical ABHD5-PLIN5 interaction, luminescence. inhibition, % at 4 µM. actives 67% (n = 2,200); in the data active means inhibition above about 23%;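 further: 0% = DMSO vehicle wells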
HNF4 counter = HNF4 split-luciferase signal hit, counter-screen; shares compounds with ABHD5-PLIN5 inh; HNF4 dimerization, luminescence, biochemical; inhibition, % at 4 µM; actives 77% (n = 2,200);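 active means mean inhibition across replicate wells exceeding the computed hit threshold, cut at about 13% in these data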;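 further: light from luciferase halves that rejoin when HNF4 fusion proteins dimerize; 0% = DMSO only wells and the 100% control is not given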
* marks the source's active call; other numbers are inactive results; x = not tested or not shown; ! = not active in a repeat.

SMILES	PRMT1 FP inh	rCAG binder	NOD2 RIPK2 PPI	TLR9-MyD88 block	TLR4-MyD88 BLA	ABHD5-PLIN5 inh	ABHD5-PLIN5 conf	HNF4 counter
C[C@@H]1CN([C@@H](C)CO)C(=O)c2cc(Br)cnc2O[C@H]1CN(C)Cc1ccccc1C(=O)O	-1	1	-9	13	x	2	x	x
O=C(/C=C/Sc1ccccc1)c1ccccc1	9	-3	5	6	15	35*	61*	47*
O/N=C/c1ccc2ccccc2c1	-3	-1	5	7	-9	-1	x	x
O=C(CCCn1cc([N+](=O)[O-])cn1)NCc1ccccc1	-4	-2	-4	-12	11	1	x	x
O=C(NCCCc1ccccc1)c1cccc(NC(=O)C2CCCCC2)c1	-3	1	-6	-24	x	7	x	x
Cc1c(CN2CCCC(C(=O)c3cccc(OC(C)C)c3)C2)c(=O)n(-c2ccccc2)n1C (configuration not stated)	-6	-13	-11	-12	-9	1	x	x
COc1ccc(Cl)cc1NC(=S)N(CCN1CCOCC1)C1CCN(C(C)=O)CC1	3	-3	2	2	5	-2	x	x
N#CCc1c(C#N)c(N)nc(N2CCN(Cc3ccc4c(c3)OCO4)CC2)c1C#N	19	16	10	1	-19	26*	2	7
O=C(CN1C(=O)S/C(=C\C=C\c2ccccc2)C1=O)N1CCCCC1	x	x	-3	2	x	3	x	x
O=C(CSc1nnc(-c2ccc(Cl)cc2)n1Cc1ccco1)c1cccs1	23*	30	-2	16	-9	33*	12	14*
N#Cc1ccc(/C=C/C(=O)c2ccco2)cc1	2	1	8	-4	8	63*	93*	95*
O=C(/C=C/c1cn(-c2ccccc2)nc1-c1cccs1)NCCN1CCOCC1	9	3	-1	-12	x	32*	11	6
COc1ccccc1N1CCN(Cc2cc(Br)c(O)c3ncccc23)CC1	4	10	-14	5	13	25*	14	14*
COc1ccc(CCC(=O)Nc2c(-c3ccc(N(C)C)cc3)[nH][nH]c2=O)cc1	6	15	8	x	x	86*	22	79*
O=C(/C=C/c1ccccc1O)c1ccco1	-5	0	4	10	x	61*	83*	78*
CC(=O)OC1CC2C(C)(C)C(=O)C=CC2(C)C2CCC3(C)C(c4ccoc4)OC(=O)C4OC43C12C (configuration not stated)	1	-2	9	x	x	24*	42*	34*
C#CCOCCOCCOCCNc1nc(N2CCN(C(=O)CCCCCCCCCCNC(=O)[C@@H]([C@H](C)O)n3cc(C)nn3)CC2)nc(N2CCN(C(=O)CCCCCCCCCCNC(=O)[C@@H]([C@H](C)O)n3cc(C)nn3)CC2)n1	2	7	-3	-2	x	40*	8	-13
COc1ccc(N/N=C(\C#N)C(=N)SCc2ccccc2)cc1	9	5	-11	1	0	39*	38*	37*
CCC[n+]1c2ccccc2cc2ccccc21	6	2	-2	-8	x	72*	94*	84*
CCCCNC(=O)Nc1ccc2c(c1)N(C)C(=O)c1ccccc1S2	0	2	-9	0	x	50*	68*	4
CC(=O)N1CCN(c2cc(N3CCCC3)c(F)cc2[N+](=O)[O-])CC1	-1	-5	-1	-2	6	3	x	x
O=C(COc1ccc([N+](=O)[O-])cc1)NNC(=O)c1cccs1	1	1	-3	2	9	-4	x	x
Cc1ccc(NC(=O)C2CCCC2)cc1Cl	-1	-3	1	3	x	-3	x	x
COc1ccc(C(=O)N/N=C/c2c[nH]c3ccccc23)cc1	5	2	11	-8	x	-3	x	x
N#C/C(=C\c1cccc(NC(=O)c2ccccc2Cl)c1)C(=O)NCCc1ccccc1	-1	11	0	7	9	47*	83*	78*
SMILES	PRMT1 FP inh	rCAG binder	NOD2 RIPK2 PPI	TLR9-MyD88 block	TLR4-MyD88 BLA	ABHD5-PLIN5 inh	ABHD5-PLIN5 conf	HNF4 counter
COc1cc(/C=C2\COC/C(=C\c3ccc(O)c(OC)c3)C2=O)ccc1O	5	11	7	-3	x	54*	90*	84*
Nc1cc(N)nc(SCc2ccccc2Cl)n1	-2	2	11	5	x	-2	x	x
COC(=O)C[C@@H]1OC[C@H](Cc2ccccc2)N1S(=O)(=O)c1ccc(C)cc1	0	-1	-15	x	x	-2	x	x
Cc1c(CC(=O)O)c(=O)oc2c(C)c3occ(-c4ccc(Br)cc4)c3cc12	2	7	4	4	x	5	x	x
COc1ccc(C(C(=O)NCc2ccccc2)n2c(=O)c(-c3ccco3)nc3ccccc32)cc1 (configuration not stated)	13	21	2	x	x	72*	78*	42*
CCOc1ccc(NC(=O)NNC(=O)C(C)Oc2ccccc2OC)cc1 (configuration not stated)	-3	-2	-3	-3	x	5	x	x
CCC(CC)C(=O)Nc1cccc(C(=O)NCc2ccco2)c1	5	11	0	1	-8	25*	25*	31*
CC1=NOC(=O)/C1=C\c1ccc(-c2ccc(Cl)c(C(=O)O)c2)o1	10	8	-5	-3	4	9	x	x
O=C(Nc1cnc2ccccn2c1=O)c1ccc(Cl)cc1	1	3	4	-7	5	0	x	x
CCNC(=O)COc1ccc(/C=C2\COc3ccccc3C2=O)cc1OC	2	-1	6	-1	x	56*	81*	81*
Cc1cc(C)n(-c2ccc(C(=O)N3CCN(S(=O)(=O)c4ccc(Br)cc4Cl)CC3)cc2)n1	-2	2	-4	6	x	1	x	x
Fc1cccc(Cc2c(-c3ccco3)nc3ccc(Cl)cn23)c1	x	x	13	x	x	75*	21	53*
